“And” between values parts separate entries of the source, which are not always exact repeats. Equal entries are not always repeated. Screen size: about 2,300 compounds; about 1,200 (52%) were called active. Roughly 34% stayed inconclusive and do not appear here. Calls come from the whole dose curve; as a rule, active = well fitted inhibition curve with a large enough effect; inconclusive = small, poorly fitted or top-dose-only effect, or effect the other way; inactive = no such curve, though single readings can be large or run the other way. The set was probably picked from earlier hits. The list shows a part of the results.
test: Confirmation screen for delayed death inhibitors of the malarial parasite plastid, 48 hour incubation; note: nearly all actives have a fitted effect of over 65% in size; conditions: P. falciparum-infected erythrocytes, luciferase growth; series mostly up to 28.7 µM; activity change, negative = inhibition: at the top concentration
Description: The goal of this screen is to discover new antimalarial compounds that act by inhibiting the development of the apicoplast in the malarial parasite Plasmodium falciparum. The biochemical processes that make this organelle essential for erythrocytic stage parasites are not well understood. However, antibiotics, such as azithromycin and tetracycline, which target the apicoplast translational machinery, have a potent antimalarial effect. […] We have developed a cell-based assay that measures parasite growth based on the expression of an integrated copy of a firefly luciferase reporter. To detect small molecules that cause this "delayed death phenotype, erythrocytes infected with the luciferase-expressing parasites were incubated with compounds for either one or two generations, corresponding to 48 and 96 hours, respectively. Compounds that inhibit parasite growth in the second generation, but not the first, should be enriched in antimalarials that target the apicoplast. Growth inhibition is detected by a decrease in luciferase activity. MLPCN Grant: R21 NS059500 Assay Provider: David Fidock and Eric Ekland, Columbia University Keywords: NIH Roadmap, MLPCN, MLI, MLSMR, qHTS, NCGC, qHTS, malaria, luciferase, viability
Four microliters of culture medium (RPMI 1640 with 0.5% w/v Albumax (GIBCO), 24 mM sodium bicarbonate and 10 ug/mL gentamycin) were dispensed by a Multi-drop Combi into white solid 1536-well plates (Grenier) and 23 nL compound was added by a pin tool. Four microliters of infected erythrocytes (2% hematocrit, 0.1% parasitemia final concentration) in culture medium were dispensed and the plates incubated for 48 hours at 37 C in 5% CO2. Two microliters of luciferase detection reagent was added and luminescence was detected by a ViewLux (PerkinElmer) reader.
% is set by controls: 0 for no effect and ±100 for the full control effect; potency is the fitted concentration of half-maximal effect.

SMILES | Potency | activity change, negative = inhibition
C[C@]12CCC3C(CCC4=CC(O)CC[C@@]43/C=N/O)C1(O)CCC2C1=CC(=O)OC1 (some centres not stated) |  | -24% (inactive)
CC[n+]1c(-c2ccccc2)c2cc(N)ccc2c2ccc(N)cc21 | 1 µM (active) | 
COC(=O)C1=C(c2ccc(F)cc2OCc2ccccc2)C[C@@H]2CC[C@H]1N2C(=O)NCc1ccccc1Br | 1.78 µM (active) | 
C[C@@H]1O[C@@H](O[C@H]2C[C@@H](O)[C@]3(CO)[C@@H]4C(CC[C@]3(O)C2)[C@@]2(O)CC[C@H](C3COC(=O)C3)[C@@]2(C)C[C@H]4O)[C@H](O)[C@H](O)[C@H]1O (some centres not stated) |  | -14.7% (inactive)
C[n+]1c2cc(N)ccc2cc2ccc(N)cc21 | 1 µM (active) | 
CN1CCc2cc3c(c4c2C1Cc1ccccc1-4)OCO3 (configuration not stated) | 0.562 µM (active) | 
CCOC(=O)COc1ccc2c(c1)c(C(C)=O)c(C)n2Cc1ccccc1 |  | -25.7% (inactive)
Oc1ccc(-[n+]2c(-c3ccccc3)cc(-c3ccccc3)cc2-c2ccccc2)cc1 | 0.708 µM (active) | 
C=CCn1c(O)c(N=Nc2c(C)n(C)n(-c3ccccc3)c2=O)c(=O)[nH]c1=S | 11.2 µM (active) | 
CCn1c(=O)oc2cc(NC(=O)CCl)ccc21 | 2.24 µM (active) | 
CN(C)c1ccc(C(=O)N/N=C/C23CC[C@@H](O)CC2(O)CC[C@@H]2[C@@H]3CCC3(C)C(C4=CC(=O)OC4)CCC23O)cc1 (some centres not stated) | 12.6 µM (active) | 
CC(C)c1oc(=O)cc2c1[C@@H](O)[C@H]1OC(=O)[C@@]3(C)CC[C@@H](O)[C@@]2(C)C13 (some centres not stated) | 8.91 µM (active) | 
COc1ccc(Cn2c(N)c(C(=O)NCc3ccco3)c3nc4ccccc4nc32)cc1 | 3.98 µM (active) | 
COC(=O)c1nc(-c2ccc3c(n2)C(=O)C(N)=C(OC)C3=O)c(N)c(-c2ccc(OC)c(OC)c2O)c1C | 0.562 µM (active) | 
Cc1ccc(C(C)C)c(OCC(=O)N2CCN(Cc3nc4cc([N+](=O)[O-])ccc4n3C)CC2)c1 |  | -9.32% (inactive)
COc1cc(C(=O)N/N=C/C23CC[C@@H](O)CC2(O)CC[C@@H]2[C@@H]3CCC3(C)C(C4=CC(=O)OC4)CCC23O)ccc1O (some centres not stated) |  | -13.3% (inactive)
CCOP(=O)(OCC)C(O)c1ccc(OC)cc1OC (configuration not stated) |  | -11.5% (inactive)
C[C@H]1C[C@@H](C)C(=O)[C@@H]([C@H](O)CC2CC(=O)NC(=O)C2)C1 | 0.0794 µM (active) | 
C[C@@H]1C[C@@H]([C@H](O)CC2CC(=O)NC(=O)C2)C(=O)[C@@H](C)C1 | 0.891 µM (active) | 
CC[C@H]1CN2CCc3cc(OC)c(OC)cc3C2C[C@@H]1C[C@H]1NCCc2cc(OC)c(OC)cc21 (some centres not stated) | 0.0501 µM (active) | 
CCCNS(=O)(=O)c1ccc(OCC(=O)N2CCN(Cc3ccc4c(c3)OCO4)CC2)c(C)c1 | 12.6 µM (active) | 

SMILES | Potency | activity change, negative = inhibition
C=C1C(=O)O[C@@H]2C[C@@H](C)[C@@H]3C=CC(=O)[C@@]3(C)[C@@H](OC(=O)CC(=O)O[C@H]3[C@@H]4C(=C)C(=O)O[C@@H]4C[C@@H](C)[C@@H]4C=CC(=O)[C@]43C)[C@H]12 | 0.398 µM (active) | 
CC[C@H]1CN2CCc3cc(OC)c(OC)cc3[C@H]2C[C@@H]1C[C@@H]1NCCc2cc(OC)c(OC)cc21 | 0.562 µM (active) | 
C[C@@H]1CC[C@H]2[C@@H](C)C(=O)O[C@@H]3OC4(C)CC[C@@H]1C32OO4 (some centres not stated) | 0.0447 µM (active) | 
CC[C@H]1CN2CCc3cc(OC)c(OC)cc3[C@@H]2C[C@@H]1C[C@H]1NCCc2cc(OC)c(OC)cc21 | 0.316 µM (active) | 
CC(=O)N1CC(=O)Nc2ccc(Cl)cc2C1c1ccccc1 (configuration not stated) |  | -10.3% (inactive)
Fc1ccc(C[n+]2c(-c3ccccc3)cc(-c3ccccc3)cc2-c2ccccc2)cc1 | 2.82 µM (active) | 
CN(C)[C@@H]1C(=O)C(C(N)=O)=C(O)[C@@]2(O)C(=O)C3=C(O)c4c(O)cccc4[C@@](C)(O)C3[C@H](O)C12 (some centres not stated) | 5.01 µM (active) | 
Cn1cc([N+](=O)[O-])c(C(=O)Nc2ccc3c(C(F)(F)F)cc(=O)oc3c2)n1 |  | 15.8% (inactive)
C=C[C@H]1CN2CC[C@H]1C[C@@H]2[C@@H](O)c1ccnc2ccccc12 | 0.251 µM (active) | 
CCN(CC)Cc1cc(Nc2ccnc3cc(Cl)ccc23)ccc1O | 79.4 nM (active) and 22.4 nM (active) | 
O=[N+]([O-])c1ccc(NC2CCCC2)c2ccncc12 |  | -2.56% (inactive)
COc1ccc(-c2cc(-c3ccccc3)[n+](C)c(-c3ccccc3)c2)cc1 | 3.16 µM (active) | 
CCCCN=C[C@]12CCC(O)CC1(O)CCC1[C@@H]2CC[C@]2(C)[C@H](C3C=CC(=O)O3)CCC12O (some centres not stated) |  | -20.3% (inactive)
O=C1/C(=C/c2ccccc2)C[C@@]2(O)[C@H]3Cc4ccc(O)c5c4[C@@]2(CCN3CC2CC2)C1O5 (some centres not stated) | 5.01 µM (active) | 
C[C@@H]1CC[C@H]2[C@@H](C)C(=O)O[C@@H]3O[C@@]4(C)CC[C@@H]1[C@]32OO4 | 0.0794 µM (active) | 
Cn1c(=O)oc2cc(NC(=O)CCl)ccc21 | 0.794 µM (active) | 
COc1ccc(C(=O)N/N=C/C23CC[C@@H](O)CC2(O)CC[C@@H]2[C@@H]3CCC3(C)C(C4=CC(=O)OC4)CCC23O)cc1 (some centres not stated) |  | -16% (inactive)
O=C(NC1CC2CCCC(C1)N2)c1ccccc1 (configuration not stated) | 10 µM (active) | 
CCN1CCN(Cc2nc3ccc([N+](=O)[O-])cc3c(=O)n2-c2ccccc2F)CC1 |  | 6.69% (inactive)
C=C1C(=O)O[C@H]2C[C@@H](C)[C@@H]3C=CC(=O)[C@@]3(C)C[C@H]12 | 2 µM (active) | 
O=C1NC(=O)N(c2ccccc2)C(=O)/C1=C/C=C/c1ccco1 |  | -14.3% (inactive)

SMILES | Potency | activity change, negative = inhibition
Cc1cc2ccccn2c1C(C[N+](=O)[O-])c1c(F)cccc1Cl (configuration not stated) | 12.6 µM (active) | 
CC(C)c1ccc(N2C(=O)NC(=O)/C(=C\C=C\c3ccco3)C2=O)cc1 |  | -10.9% (inactive)
C=C1C(=O)O[C@@H]2C[C@@H](C)[C@@H]3C=CC(=O)[C@@]3(C)[C@@H](O)[C@H]12 | 1.58 µM (active) | 
C=C1C(O)[C@@H]2O[C@]3(CC[C@H](/C=C/C(C)[C@@H]4CC(C)=CC5(O[C@H](C[C@@](C)(O)C(=O)O)CCC5O)O4)O3)CC[C@H]2O[C@@H]1C(O)CC(C)[C@H]1OC2(CCCCO2)CCC1C (some centres not stated) | 0.0891 µM (active) | 
Clc1ccccc1CN1CCNCC1 |  | -9.24% (inactive)
CC(C)CCOP(N)(=O)Oc1ccccc1 (configuration not stated) | 4.47 µM (active) | 
C[C@@H]1C[C@@H]2O[C@H]2/C=C\C=C\C(=O)Cc2c(Cl)c(O)cc(O)c2C(=O)O1 | 7.08 µM (active) | 
O=c1oc2ccccc2c(O)c1[C@H]1c2ccc(O)cc2Oc2c1c(=O)oc1ccccc21 |  | -10% (inactive)
Cc1ccc(N2C(=O)NC(=O)/C(=C\C=C\c3ccco3)C2=O)cc1 |  | -20.3% (inactive)
O=C(CCl)Nc1nccs1 | 5.01 µM (active) | 
COC(=O)C1=C(c2ccccc2OCc2ccccc2)C[C@@H]2CC[C@H]1N2C(=O)NCCOc1ccc(OC)cc1 | 12.6 µM (active) | 
O=[N+]([O-])c1cccc2c([As](=O)(O)O)cccc12 | 3.55 µM (active) | 
O=C(/C=C/c1cccs1)c1cc(Cl)ccc1OC(=O)N1CCOCC1 | 14.1 µM (active) | 
CCOc1cc2c(cc1OCC)-n1cccc1C(c1ccccc1F)NC2 (configuration not stated) | 10 µM (active) | 
CN1C2CCC1/C(=C/c1ccccn1)C(=O)/C2=C\c1ccccn1 | 0.251 µM (active) | 
Cn1c(O)c(C=NC2C(=O)C3(C)CCC2C3(C)C)c(=O)n(C)c1=O (configuration not stated) |  | -0.717% (inactive)
CCC(C(=O)N1CCC2(CC1)OCCO2)n1c2ccccc2c2nc(=O)cc(C)n21 (configuration not stated) | 11.2 µM (active) | 
CN1C[C@H](C(=O)N[C@]2(C)O[C@@]3(O)[C@@H]4CCCN4C(=O)[C@H](Cc4ccccc4)N3C2=O)C[C@@H]2c3cccc4[nH]cc(c34)C[C@H]21 | 2.82 µM (active) | 
C[n+]1c(-c2ccccc2)cc(-c2ccc(Cl)cc2)cc1-c1ccccc1 | 2 µM (active) | 
CCCCCCn1c(=O)c(C(=O)Nc2ncccc2O)c(O)c2ccccc21 |  | -9.27% (inactive)
